Inconclusive results are not listed. Calls of active or inactive are those of the source. Unless noted, calls come from the whole dose curve.
How the values were obtained:
[1] = Nuclear factor erythroid 2-related factor 2/antioxidant responsive element (Nrf2/ARE) small molecule agonists: qHTS cell viability counter screen in human keratinocytes (AID 1919968; active = well fitted curve in the direction sought with a large enough effect in the repeat runs; an effect the other way counts as inactive or inconclusive; note: nearly all actives have a fitted effect of over 55% in size; note: potency is the fitted concentration of half-maximal effect)
Summary of the method: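 Cells of the KeratinoSens line were plated at 1,500 per well and left for 5 h before compound transfer from DMSO stocks. After a 23 h incubation (37 C, 5% CO2), CellTiter-Fluor was added. Signal was taken as fluorescence intensity 1 h later.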

[2] = Nuclear factor erythroid 2-related factor 2/antioxidant responsive element (Nrf2/ARE) small molecule agonists: luciferase reporter gene qHTS assay in human keratinocytes (AID 1919969); note: nearly all actives have a fitted effect of over 35% in size; note: potency is the fitted concentration of half-maximal effect
[3] = molecular target: Gonadotropin-releasing hormone receptor (Homo sapiens) (UniProt P30968); assay: Human gonadotropin-releasing hormone receptor (GnRHR) small molecule agonists, calcium flux assay in GnRHR-HEK293 cells (AID 1920063); note: nearly all actives have a fitted effect of over 35% in size
Gonadotropin-releasing hormone receptor (Homo sapiens), sequence (P30968 whole entry, looked up): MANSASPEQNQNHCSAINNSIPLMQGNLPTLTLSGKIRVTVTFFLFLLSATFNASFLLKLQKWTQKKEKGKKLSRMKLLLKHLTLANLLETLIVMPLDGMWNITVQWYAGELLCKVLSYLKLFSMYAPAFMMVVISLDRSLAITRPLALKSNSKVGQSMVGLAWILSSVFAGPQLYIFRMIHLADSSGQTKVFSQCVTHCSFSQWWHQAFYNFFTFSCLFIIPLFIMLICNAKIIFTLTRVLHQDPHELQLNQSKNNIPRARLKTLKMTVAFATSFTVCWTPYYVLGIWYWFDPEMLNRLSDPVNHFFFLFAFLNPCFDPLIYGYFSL
Summary of the method: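 Compounds dissolved in DMSO are pin-transferred onto dye-loaded GnRHR-HEK293 cells, which were seeded 18 h before at 37 C/5% CO2. Calcium signal is read as fluorescence intensity at 1 s intervals for 3 min.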

[4] = molecular target: KiSS-1 receptor (Homo sapiens) (UniProt Q969F8); assay: Human kisspeptin (KISS1R) small molecule agonists, calcium flux assay in KISS1R-HEK293 cells (AID 1920064; active = well fitted curve in the direction sought with a large enough effect in the repeat runs; an effect the other way counts as inactive or inconclusive)
KiSS-1 receptor (Homo sapiens), sequence (Q969F8 whole entry, looked up): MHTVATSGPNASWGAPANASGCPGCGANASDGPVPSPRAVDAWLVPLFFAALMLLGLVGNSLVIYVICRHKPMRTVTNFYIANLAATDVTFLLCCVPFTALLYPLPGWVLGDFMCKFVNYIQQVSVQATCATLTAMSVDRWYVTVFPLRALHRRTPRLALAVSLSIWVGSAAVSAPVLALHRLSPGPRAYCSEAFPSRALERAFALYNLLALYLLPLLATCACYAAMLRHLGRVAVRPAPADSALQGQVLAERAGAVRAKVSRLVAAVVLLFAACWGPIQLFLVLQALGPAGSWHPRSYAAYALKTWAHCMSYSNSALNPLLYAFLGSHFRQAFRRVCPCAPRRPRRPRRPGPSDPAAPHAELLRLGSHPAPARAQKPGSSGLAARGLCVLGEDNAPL
Summary of the method: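 Cell line: HEK293, stable human KISS1R. Dye loading 1 h at 37 C after 18 h culture. Read: kinetic fluorescence, 480/540 nm, 3 min at 1 s intervals.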

[5] = G protein-coupled receptor (GPCR) small molecule agonists, calcium flux assay: HEK293 wild type cell line counter screen (AID 1920065)
Summary of the method: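 Tox21 10K compounds, 15 concentrations each in triplicate, pin-transferred in DMSO onto dye-loaded cells; kinetic read at 480/540 nm for 3 min, 1 s intervals.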

[6] = p53 small molecule agonists, cell-based qHTS assay with human liver microsomes (AID 1963577);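 note: p53 response element beta-lactamase reporter cells with liver microsomes plus NADPH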
Summary of the method: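 Metabolically competent format: test substances, human liver microsomes and NADPH (both 0.5 mg/mL final) incubated with p53RE-bla cells 16 h at 37 C. Beta-lactamase reporter signal then quantified by fluorescence.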

[7] = p53 small molecule agonists, cell-based qHTS assay with rat liver microsomes (AID 1963578)
Summary of the method: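 Each plate received p53RE-bla cells, then compound, then rat liver microsomes and NADPH (both 0.5 mg/mL final). Plates were held 16 h at 37 C, and beta-lactamase activity was detected with LiveBLAzer over 2 h.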

[8] = p53 small molecule agonists, cell-based qHTS assay with human liver microsomes: qHTS cell viability counter screen (AID 1963579); note: nearly all actives have a fitted effect of over 45% in size
Summary of the method: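 Tox21 library compounds, delivered from DMSO stocks, were tested on p53RE-bla cells together with 0.5 mg/mL human liver microsomes and 0.5 mg/mL NADPH (final) over 16 h at 37 C; CellTiter-Glo luminescence served as the cytotoxicity measure.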

[9] = p53 small molecule agonists, cell-based qHTS assay with rat liver microsomes: qHTS cell viability counter screen (AID 1963580); note: nearly all actives have a fitted effect of over 45% in size
Summary of the method: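 Cytotoxicity counter screen: intracellular ATP read by CellTiter-Glo luminescence in the p53 reporter wells. HCT-116 p53RE-bla cells were treated for 16 h at 37 C alongside rat liver microsomes and NADPH, each 0.5 mg/mL final.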

[10] = p53 small molecule agonists, cell-based qHTS assay (AID 1963582; active = well fitted activation curve with a large enough effect in the signal ratio in the repeat runs, not every such curve was filed as active; the % refers to the signal ratio)
Summary of the method: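 16 h compound exposure (37 C) of p53 response element–bla cells, preceded by 5 h recovery at 37 C/5% CO2; read-out via LiveBLAzer B/G FRET substrate, 2 h RT, fluorescence intensity.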

[11] = molecular target: 5-hydroxytryptamine receptor 2A (Homo sapiens) (UniProt P28223); assay: 5-hydroxytryptamine receptor 2A (HTR2A) small molecule antagonists, cell-based qHTS assay (AID 1963586); note: nearly all actives have a fitted effect of over 45% in size
5-hydroxytryptamine receptor 2A (Homo sapiens), sequence (P28223 whole entry, looked up): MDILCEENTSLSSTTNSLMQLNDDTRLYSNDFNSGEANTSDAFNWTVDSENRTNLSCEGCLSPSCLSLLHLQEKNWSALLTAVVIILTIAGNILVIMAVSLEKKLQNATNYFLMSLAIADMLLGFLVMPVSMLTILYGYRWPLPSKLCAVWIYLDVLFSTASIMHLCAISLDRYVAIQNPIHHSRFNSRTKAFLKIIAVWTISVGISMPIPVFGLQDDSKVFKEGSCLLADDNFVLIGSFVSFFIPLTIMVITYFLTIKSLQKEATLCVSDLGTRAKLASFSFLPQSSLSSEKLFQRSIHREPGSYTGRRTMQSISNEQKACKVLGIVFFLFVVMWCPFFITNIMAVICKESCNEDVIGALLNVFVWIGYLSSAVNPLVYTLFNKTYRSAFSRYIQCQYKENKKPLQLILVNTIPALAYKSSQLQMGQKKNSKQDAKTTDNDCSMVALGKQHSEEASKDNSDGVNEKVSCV
Summary of the method: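 CHO cells stably expressing human HTR2A were plated for 18 h at 37 C, then loaded with calcium dye for 1 h. Compounds were preincubated 5 min at room temperature before DOI (4 nM solution) was added. Kinetic fluorescence was read for 3 min.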

[12] = molecular target: 5-hydroxytryptamine receptor 2A (Homo sapiens) (UniProt P28223); assay: 5-hydroxytryptamine receptor 2A (HTR2A) small molecule agonists, cell-based qHTS assay (AID 1963587); note: nearly all actives have a fitted effect of over 30% in size
Summary of the method: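 Kinetic calcium-flux fluorescence (2 min, 1 sec intervals) after compound addition in agonist mode. HTR2A-CHO cells were cultured 18 h, then dye-loaded 1 h at 37 C.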

[13] = molecular target: Muscarinic acetylcholine receptor M1 (Homo sapiens) (UniProt P11229); assay: Cholinergic receptor muscarinic 1 (CHRM1) small molecule agonists, cell-based qHTS assay (AID 1963589); note: nearly all actives have a fitted effect of over 35% in size
Muscarinic acetylcholine receptor M1 (Homo sapiens), sequence (P11229 whole entry, looked up): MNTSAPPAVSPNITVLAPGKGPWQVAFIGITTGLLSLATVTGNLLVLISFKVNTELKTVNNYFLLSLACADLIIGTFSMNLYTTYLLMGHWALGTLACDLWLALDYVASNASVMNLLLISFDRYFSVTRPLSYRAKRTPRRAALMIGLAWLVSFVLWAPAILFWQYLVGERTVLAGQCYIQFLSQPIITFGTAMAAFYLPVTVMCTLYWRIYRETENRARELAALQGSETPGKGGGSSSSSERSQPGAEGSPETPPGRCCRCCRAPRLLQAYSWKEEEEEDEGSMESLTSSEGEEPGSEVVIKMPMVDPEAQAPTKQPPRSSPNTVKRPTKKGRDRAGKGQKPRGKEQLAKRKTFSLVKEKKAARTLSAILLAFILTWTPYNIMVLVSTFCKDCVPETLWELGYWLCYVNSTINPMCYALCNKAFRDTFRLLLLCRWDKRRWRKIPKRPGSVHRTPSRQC
Summary of the method: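 Homogeneous fluorescence calcium flux, agonist mode. Human M1-expressing CHO cells; compound dosed at 15 concentrations, three independent runs; signal sampled every 1 sec.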

[14] = molecular target: Beta-2 adrenergic receptor (Homo sapiens) (UniProt P07550); assay: Adrenergic beta2 receptor (ADRB2) small molecule antagonists, cell-based qHTS assay (AID 1963592); note: series mostly up to about 92 µM; nearly all actives have a fitted effect of over 50% in size
Beta-2 adrenergic receptor (Homo sapiens), sequence (P07550 whole entry, looked up): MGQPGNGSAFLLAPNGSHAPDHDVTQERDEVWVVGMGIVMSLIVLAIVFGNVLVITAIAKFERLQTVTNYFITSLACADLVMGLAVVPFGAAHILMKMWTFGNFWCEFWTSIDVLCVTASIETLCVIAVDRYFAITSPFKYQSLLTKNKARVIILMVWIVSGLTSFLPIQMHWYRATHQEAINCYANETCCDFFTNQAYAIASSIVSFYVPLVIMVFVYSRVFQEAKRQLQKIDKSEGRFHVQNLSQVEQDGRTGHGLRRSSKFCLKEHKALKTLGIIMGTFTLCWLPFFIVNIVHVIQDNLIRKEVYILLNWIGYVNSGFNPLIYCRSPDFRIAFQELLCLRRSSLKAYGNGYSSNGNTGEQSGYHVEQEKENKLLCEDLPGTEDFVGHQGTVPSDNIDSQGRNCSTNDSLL
Summary of the method: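 Assay format: CHO-ADRB2 cells, 18-20hr seeding at 37C/5% CO2, then compound plus 1nM isoproterenol agonist mix for 0.5hr RT. Homogeneous time-resolved fluorescence cAMP detection after 1hr, expressed as 665/615 nm ratio.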

[15] = molecular target: D(2) dopamine receptor (Homo sapiens) (UniProt P14416); assay: Dopamine D2 receptor (DRD2) small molecule agonists, cell-based qHTS assay (AID 1963594); note: nearly all actives have a fitted effect of over 35% in size
D(2) dopamine receptor (Homo sapiens), sequence (P14416 whole entry, looked up): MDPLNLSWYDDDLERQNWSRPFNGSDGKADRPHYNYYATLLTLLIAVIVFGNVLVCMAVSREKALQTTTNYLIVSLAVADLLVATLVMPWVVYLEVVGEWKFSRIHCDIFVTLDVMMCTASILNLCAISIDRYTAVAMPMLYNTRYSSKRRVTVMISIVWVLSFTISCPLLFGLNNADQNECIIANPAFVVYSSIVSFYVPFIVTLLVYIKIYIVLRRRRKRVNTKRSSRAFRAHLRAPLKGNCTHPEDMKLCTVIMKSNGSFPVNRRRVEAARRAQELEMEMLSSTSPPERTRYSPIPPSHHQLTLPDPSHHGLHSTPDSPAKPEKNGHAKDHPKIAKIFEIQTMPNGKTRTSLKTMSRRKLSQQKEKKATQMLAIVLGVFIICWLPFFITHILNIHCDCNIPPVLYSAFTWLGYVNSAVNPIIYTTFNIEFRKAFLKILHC
Summary of the method: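 cAMP accumulation in DRD2-HEK293 cells measured by HTRF after 1 h detection; compounds added 10 min before NKH477 (200nM […]) forskolin-analogue stimulation, 30 min at room temperature, with Ro20-1724 present at 0.1 mM final.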

[16] = molecular target: D(2) dopamine receptor (Homo sapiens) (UniProt P14416); assay: Dopamine D2 receptor (DRD2) small molecule antagonists, cell-based qHTS assay (AID 1963595; active = well fitted inhibition curve with a large enough effect in the signal ratio in the repeat runs, with a control signal flat; the % refers to the signal ratio)
Summary of the method: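 HEK293 cells stably expressing DRD2 were preincubated with 0.1 mM Ro20-1724, then with compound for 10 min at room temperature. Cells were stimulated with 200 nM NKH477 plus 12 nM quinpirole for 30 min, and cAMP was read by HTRF.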

[17] = cAMP Responsive Elements (CRE) small molecule agonists, cell-based qHTS assay (AID 1963590)
Summary of the method: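 HEK 293T cells stably bearing CRE-bla were plated at 2,000 cells per well and rested 18 h. Compounds, positive controls or DMSO were added for 3 h at 37 C. LiveBLAzer B/G substrate was then loaded for 2 h at room temperature.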

[18] = cAMP Responsive Elements (CRE) small molecule antagonists, cell-based qHTS assay (AID 1963591; active = well fitted inhibition curve with a large enough effect in the signal ratio in the repeat runs, not every such curve was filed as active; the % refers to the signal ratio)
Summary of the method: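 First, CRE-bla HEK293T cells settled 18 h at 37 C. Next, compound and 0.25 uM final NKH477 were applied for 3 h. Last, LiveBLAzer B/G substrate was loaded for 2 h at room temperature.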

[19] = molecular target: Muscarinic acetylcholine receptor M1 (Homo sapiens) (UniProt P11229); assay: Cholinergic receptor muscarinic 1 (CHRM1) small molecule antagonists, cell-based qHTS assay (AID 1963588); note: nearly all actives have a fitted effect of over 40% in size
Summary of the method: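 Compounds were tested at 15 concentrations in three independent runs. Dye-loaded CHRM1-CHO cells were exposed 5 min at room temperature before stimulation by acetylcholine added at 50nM. Intracellular calcium was read kinetically on FDSS for 3 min.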

[20] = molecular target: Beta-2 adrenergic receptor (Homo sapiens) (UniProt P07550); assay: Adrenergic beta2 receptor (ADRB2) small molecule agonists, cell-based qHTS assay (AID 1963593);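 note: CHO cells stably overexpressing human ADRB2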
Summary of the method: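 CHO cells stably over-expressing ADRB2 were plated overnight at 37C, then dosed with compounds plus a stimulation mix containing 100uM IBMX and 25uM Ro-20-1724 for 0.5hr at room temperature. cAMP was measured by HTRF competition, 1hr.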
% is set by controls: 0 for no effect and ±100 for the full control effect.

Nc1nc(CC(=O)O)cs1
inactive: Potency [1] | Potency [2] | Potency [3] | outcome [4] | outcome [5] | Potency [6] | Potency [7] | Potency [8] | Potency [9] | Potency [10] | Potency [11] | Potency [12] | Potency [13] | Potency [14] | Potency [15] | Potency [16]

CC=C(Cl)Cl
inactive: Potency [1] | Potency [2] | Potency [3] | outcome [4] | outcome [5] | Potency [6] | Potency [7] | Potency [8] | Potency [9] | Potency [10] | Potency [12] | Potency [13] | Potency [17] | Potency [18] | Potency [14] | Potency [16]

Oc1c(Br)cc(Br)c2cccnc12
active: Potency [1] 2660 nM | Potency [2] 841 nM
inactive: Potency [3] | outcome [4] | outcome [5] | Potency [6] | Potency [7] | Potency [8] | Potency [9] | Potency [10] | Potency [11] | Potency [19] | Potency [13] | Potency [14] | Potency [15] | Potency [16]

CCOC(=O)c1ccc(I)cc1
inactive: Potency [1] | Potency [2] | Potency [3] | outcome [4] | outcome [5] | Potency [6] | Potency [7] | Potency [8] | Potency [9] | Potency [10] | Potency [12] | Potency [19] | Potency [17] | Potency [18] | Potency [14] | Potency [15] | Potency [16]

Oc1ccccc1C=NCc1ccccc1
inactive: Potency [1] | Potency [2] | Potency [3] | outcome [4] | outcome [5] | Potency [6] | Potency [7] | Potency [8] | Potency [9] | Potency [10] | Potency [12] | Potency [19] | Potency [13] | Potency [17] | Potency [18] | Potency [14] | Potency [20] | Potency [15]

CN(C)CCN1C(=O)c2ccccc2N(C)c2ccccc21
inactive: Potency [1] | Potency [2] | Potency [3] | outcome [4] | outcome [5] | Potency [6] | Potency [7] | Potency [8] | Potency [9] | Potency [10] | Potency [12] | Potency [13] | Potency [18] | Potency [14] | Potency [20] | Potency [15] | Potency [16]

CCN(CCO)CCCC(C)Nc1ccnc2cc(Cl)ccc12 (stereo unspecified)
inactive: activity change, negative = cytotoxicity [1] -14.6% [at 8.39 µM] | activity, positive = activation [2] -5.51% [at 8.39 µM] | activity change [3] -0.334% [at 5.22 µM, active compounds read high] | activation [4] -0.232% [at 6.97 µM] | activation [5] -1.14% [at 5.23 µM] | activation [6] 9.14% [at 5.99 µM] | activation [7] 0.449% [at 5.99 µM] | activity change, negative = cytotoxicity [8] -18.4% [at 5.99 µM] | activity change, negative = cytotoxicity [9] -0.0605% [at 5.99 µM] | activation [10] 0.694% [at 5.99 µM] | activation [17] 0.273% [at 8.39 µM] | activity change, negative = inhibition [18] -1.93% [at 8.39 µM] | activity change, negative = inhibition [14] 1.52% [at 8.39 µM] | activation [15] 4.56% [at 8.39 µM] | activity change, negative = inhibition [16] 12.2% [at 8.38 µM]

Nc1cccc2c(=O)[nH][nH]c(=O)c12
inactive: Potency [1] | Potency [2] | Potency [3] | outcome [4] | outcome [5] | Potency [6] | Potency [7] | Potency [8] | Potency [9] | Potency [10] | Potency [19] | Potency [13] | Potency [18] | Potency [14] | Potency [15] | Potency [16]
